The whole screen tested about 67,000 compounds, of which about 300 (0.45%) showed an effect of 50% or more. The sample as a whole holds a higher share of strong results than the screen did.

Sequence of Polyketide synthase Pks13 (Mycobacterium tuberculosis (strain ATCC 25618 / H37Rv)) (I6X8D2 whole entry): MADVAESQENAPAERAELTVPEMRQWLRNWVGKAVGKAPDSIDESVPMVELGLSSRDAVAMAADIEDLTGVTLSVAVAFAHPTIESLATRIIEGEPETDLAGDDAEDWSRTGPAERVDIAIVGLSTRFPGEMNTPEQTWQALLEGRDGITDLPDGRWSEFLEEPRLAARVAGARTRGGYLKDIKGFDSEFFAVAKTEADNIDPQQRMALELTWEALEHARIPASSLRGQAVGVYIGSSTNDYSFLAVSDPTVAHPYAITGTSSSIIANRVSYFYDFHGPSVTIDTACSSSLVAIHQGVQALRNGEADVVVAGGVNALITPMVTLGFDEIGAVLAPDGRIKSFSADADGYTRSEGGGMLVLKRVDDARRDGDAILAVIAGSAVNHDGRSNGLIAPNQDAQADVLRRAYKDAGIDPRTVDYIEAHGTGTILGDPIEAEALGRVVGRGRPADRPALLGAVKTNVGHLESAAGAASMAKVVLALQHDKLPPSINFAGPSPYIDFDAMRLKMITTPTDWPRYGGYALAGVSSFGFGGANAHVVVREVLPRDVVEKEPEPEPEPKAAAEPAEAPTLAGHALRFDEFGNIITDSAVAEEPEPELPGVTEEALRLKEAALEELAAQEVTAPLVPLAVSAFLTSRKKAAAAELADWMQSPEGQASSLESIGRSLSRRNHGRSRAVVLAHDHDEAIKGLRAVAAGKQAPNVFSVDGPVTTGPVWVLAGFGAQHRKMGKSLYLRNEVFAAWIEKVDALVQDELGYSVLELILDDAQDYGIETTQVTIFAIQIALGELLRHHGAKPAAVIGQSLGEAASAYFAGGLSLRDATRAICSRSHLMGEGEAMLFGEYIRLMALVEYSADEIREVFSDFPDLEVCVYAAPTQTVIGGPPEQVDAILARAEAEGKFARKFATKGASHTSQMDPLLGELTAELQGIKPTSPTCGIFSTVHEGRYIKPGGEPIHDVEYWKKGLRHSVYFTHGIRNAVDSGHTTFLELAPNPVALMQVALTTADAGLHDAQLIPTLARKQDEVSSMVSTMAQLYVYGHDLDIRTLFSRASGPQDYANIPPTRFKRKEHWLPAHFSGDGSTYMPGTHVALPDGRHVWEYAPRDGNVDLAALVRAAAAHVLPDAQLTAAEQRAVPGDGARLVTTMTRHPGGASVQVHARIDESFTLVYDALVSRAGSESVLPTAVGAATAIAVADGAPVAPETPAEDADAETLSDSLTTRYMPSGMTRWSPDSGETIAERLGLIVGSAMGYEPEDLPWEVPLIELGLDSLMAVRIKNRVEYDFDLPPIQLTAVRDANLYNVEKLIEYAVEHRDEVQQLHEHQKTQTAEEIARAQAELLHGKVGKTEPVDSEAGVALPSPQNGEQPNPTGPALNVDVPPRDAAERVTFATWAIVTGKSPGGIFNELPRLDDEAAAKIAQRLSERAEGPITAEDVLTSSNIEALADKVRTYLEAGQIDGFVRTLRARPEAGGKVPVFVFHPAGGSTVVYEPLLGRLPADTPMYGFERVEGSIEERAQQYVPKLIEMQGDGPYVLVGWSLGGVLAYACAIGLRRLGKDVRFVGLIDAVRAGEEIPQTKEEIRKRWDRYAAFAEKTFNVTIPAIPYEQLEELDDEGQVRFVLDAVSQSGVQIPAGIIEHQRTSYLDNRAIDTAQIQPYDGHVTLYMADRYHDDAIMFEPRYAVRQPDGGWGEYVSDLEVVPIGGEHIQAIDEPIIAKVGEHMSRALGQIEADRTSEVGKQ

The experiment addresses Polyketide synthase Pks13 (Mycobacterium tuberculosis (strain ATCC 25618 / H37Rv)) (UniProt I6X8D2). As to the kind of experiment: Mycobacterium tuberculosis Polyketide synthase 13 Thioesterase (PKS13). It counts as functional. On the set-up: scale not given: in the data most compounds retested in dose-response had high values. The settings on record: 30 µM.
With `O=C(COCC1CC[C@H]2[C@H](CCN2c2ncccn2)O1)N1CCCC1` (stereo partly specified), the Percent Effect is 9.91%.

As for `Cc1cccc(OC2CCN(c3ncc(C#N)cc3Cl)CC2)n1`, the Percent Effect was found to be 26.2%.

Turning to `Cc1csc([C@H]2C[C@@H]3CCN(Cc4cc(C)on4)C[C@H]3O2)n1`, the Percent Effect amounted to -10.9%.

On to `Cc1ccc(CN2CCCC(c3nn(C)c4nccnc34)C2)s1` (stereo unspecified), for which the Percent Effect was found to be 115%.

With `O=S(=O)(c1c(N2CCCC2)ccc2nonc12)N1CCCC1`, the Percent Effect is 32.4%.

Regarding `O=C1CC(NCc2cnc(-c3cccs3)nc2)CN1c1ccccc1` (stereo unspecified), the Percent Effect worked out at -18.1%.

With `Cc1cnc(N2C[C@@H]3CCN(CC4CC4)C(=O)[C@H]3C2)nc1`, the Percent Effect is -1.64%.

In the case of `COc1cccc(-c2cc(NCC(=O)O)nc3[nH]ccc23)n1`, the Percent Effect worked out at 58.3%.

Consider `Cc1cc(C)n(-c2cncc(NCCNC(=O)C(C)C)n2)n1`, for which the Percent Effect came out at 35.4%.

On to `CN(C)CCNC(=O)[C@H]1C[C@H]2CN(c3ncccn3)C[C@H]2N1C`, for which the Percent Effect came out at -18.5%.

As to `O=C(Nc1cccnc1)[C@@H]1COC[C@H]2CN(C3CCCC3)C[C@H]21`, the Percent Effect was -9.56%.

For `CN1C[C@@H](C(=O)NC(C)(C)C)[C@@]2(CCc3ccccc3C(=O)N2)C1`, the Percent Effect is 1.71%.

For the molecule `CCOC[C@]12COC[C@H]1CN(Cc1ccc(F)c(F)c1)C2`, the Percent Effect was -14.9%.

For the molecule `O=S(=O)(Nc1cnc(N2CCOCC2)nc1)c1ccc(C(F)(F)F)cc1`, the Percent Effect came out at -20.2%.

As for `CN(C)C(=O)c1nc(-c2ccc(S(C)(=O)=O)cc2)c2cnccn12`, the Percent Effect was 9.33%.

As to `O=C1OCCN1CC(=O)N1C[C@H]2CC[C@@H]1CN(C(=O)c1ccccn1)C2`, the Percent Effect amounted to -14.6%.

Regarding `CCn1cc(-c2cc(-c3cc(CC(=O)O)cs3)nc(N)c2C#N)c(C)n1`, the Percent Effect is -51.8%.

Regarding `COCCN1C[C@H]2[C@@H](C1)N(C(=O)CCc1ccccc1)CC[C@H]2OC`, the Percent Effect is -5.76%.

As for `COCCN1C(=O)C[C@H]2[C@H]1CCN2Cc1cccc(C#N)c1`, the Percent Effect stood at -24.2%.

With `Cc1cc2c(N)nc(=O)n(CC(=O)Nc3ccccc3)c2s1`, the Percent Effect was 61%.

As for `Cn1nnc(NCc2ccc(-c3ccc(Br)cc3)o2)n1`, the Percent Effect is 13.4%.

On to `O=C(NC1CCC1)[C@H]1C[C@@H]2CN(S(=O)(=O)c3ccccc3)C[C@H]1O2`, for which the Percent Effect is -31.3%.

For `O=C1CO[C@H]2CN(Cc3ccccc3Br)C[C@@H]2N1`, the Percent Effect is 5.27%.

For the molecule `CC(C)n1cnc(-c2nc(C(=O)NC3CC3)c3ccccn23)c1`, the Percent Effect was 22.1%.

As to `O=C(c1ccsc1)N1CCN2C[C@H](OCc3ccccn3)C[C@H]2C1`, the Percent Effect was -2.94%.

With `Cn1ccnc1CN1CCN(Cc2ccncc2)[C@@H]2CS(=O)(=O)C[C@@H]21`, the Percent Effect is -14%.

Consider `Cn1ccc(C(=O)NCc2cccc(NC(=O)C3CCC3)c2)cc1=O`, for which the Percent Effect stood at 107%.

For `Cn1cc(-c2ccnc(NCC3CC3)n2)cn1`, the Percent Effect was -14.8%.

Turning to `Cc1nc2c(Nc3cccc(C#N)c3)nc(N)nc2n1C`, the Percent Effect stood at 58.8%.

For `Cc1ccc(C(=O)N2CCN(c3ncnc4nc(N)ccc34)CC2)o1`, the Percent Effect came to 65.6%.

Turning to `O=C(CCc1ccccc1)N1C[C@@H]2CN(Cc3ccoc3)CCO[C@@H]2C1`, the Percent Effect is -7.96%.

Take `N#CCCCS(=O)(=O)N1CCC(CSc2ccccc2)C1` (stereo unspecified): the Percent Effect is -31.5%.

As to `CC(C)C(=O)N1CC[C@@H]2[C@H](CC1)N(Cc1cccnc1)CCS2(=O)=O`, the Percent Effect is -7.83%.

On to `COCCN1C[C@H]2CC[C@@H]1CN(Cc1nc3ccccc3n1C)C2`, for which the Percent Effect was -34.6%.

For `O=C(NCc1cccc(F)c1)N1CCc2ncnc(NC3CC3)c2CC1`, the Percent Effect was -9.48%.

Regarding `Cn1ccc(C(=O)N2C[C@@H]3CCN(c4cnccn4)C[C@@H]3C2)n1`, the Percent Effect was -2.86%.

With `CN(Cc1cncnc1)[C@@H]1CN(C(=O)C2CC2)[C@@H]2CCCO[C@H]12`, the Percent Effect is -10.1%.

Turning to `O=C(CC1CCCC1)N1C[C@H](Oc2cccnc2)[C@H]2OCCC[C@H]21`, the Percent Effect is -7.32%.

As for `CCNS(=O)(=O)c1ccc(C)c(C(=O)N(C)Cc2ccccc2C)c1`, the Percent Effect is -0.166%.

For `CC(C)c1noc(CC[C@@H]2CCCN3CCCC[C@H]23)n1`, the Percent Effect is -17.9%.

`CCCn1c(N2CCCCC2)nc2c(C)nn(C)c2c1=O`: the Percent Effect was 14%.

In the case of `Cc1cc(C)c2cc(CNCc3ccccc3)c3nn(C)c(=O)n3c2c1`, the Percent Effect is -72.8%.

`Cc1ccc(CNC(=O)NCCCn2nc3ccccn3c2=O)s1`: the Percent Effect was 96.8%.

`CCn1ncc2c1C(COCC1CC1)CN(C(=O)c1cccs1)C2` (stereo unspecified): the Percent Effect was -31.9%.

For the molecule `CN(CCC(F)(F)F)C(=O)c1nc(S(C)(=O)=O)n2ccccc12`, the Percent Effect was -23%.

For `CNS(=O)(=O)c1csc(C(=O)N(C)Cc2sccc2C)c1`, the Percent Effect is -17.6%.

`CN(C)C(=O)c1cn[nH]c1C1(C)CCCN(Cc2ccccn2)C1` (stereo unspecified): the Percent Effect is -25%.

With `CSc1ccc2cc(CN(C)CCCN(C)C)c(=O)[nH]c2c1`, the Percent Effect is 6.22%.

For `CN(C)C(=O)CN1C[C@@H]2CC[C@H](C1)N(Cc1ccccc1C#N)C2`, the Percent Effect is 6.99%.

`CCc1nc(C2CCCN2C(=O)c2nccnc2N)no1` (stereo unspecified): the Percent Effect is 29.6%.

As to `O=C(O)Cn1nc(C2CC2)c2c(-c3cccs3)ccnc21`, the Percent Effect is 46.3%.

For `O=C(NCCCn1nc2ccccn2c1=O)NCc1ccccc1`, the Percent Effect is 2.17%.

For `NC(=O)N1CC[C@@H]2O[C@H](COCC(=O)N3CCCC3)CC[C@@H]21`, the Percent Effect was 9.98%.

Turning to `O=C(O)[C@]12CCCN(Cc3cccnc3)[C@@H]1CCN(c1cnccn1)C2`, the Percent Effect was 10.4%.

Consider `Fc1cnc(N2CC[C@@H](N3CCOCC3)[C@@H]2Cc2ccccc2)nc1`, for which the Percent Effect was -4.97%.

Take `CS(=O)(=O)NCc1cc(-c2cc(F)cc(F)c2)nc(N2CCOCC2)n1`: the Percent Effect was 22.5%.

For the molecule `Cc1nn(C)cc1C1=NS(=O)(=O)N(C)C(C(=O)Nc2ccc(Br)cc2)=C1`, the Percent Effect worked out at 57.7%.

As to `COCCN1C[C@H]2[C@@H](C1)N(C(=O)COc1ccccc1)CC[C@H]2OC`, the Percent Effect was -22.6%.

On to `c1coc(CN2C[C@@H]3OCCN(CCN4CCCC4)[C@@H]3C2)c1`, for which the Percent Effect was -17.4%.

On to `O=S(=O)(c1ccccc1)N1C[C@@H]2CCCCN(Cc3cccs3)[C@@H]2C1`, for which the Percent Effect is -1.03%.

As to `O=C(CC(F)(F)F)N1C[C@H]2CN(CC3CC3)C(=O)[C@H]2C1`, the Percent Effect was -30.7%.

Regarding `CC(=O)N1CCCc2sc(C(=O)Nc3ccc(C)nc3)nc21`, the Percent Effect was -22.2%.

Consider `Cc1nccc([C@@H]2C[C@@H]3CCN(Cc4cccs4)C[C@H]3O2)n1`, for which the Percent Effect was -9.54%.

Consider `O=C(NC1CC1)[C@@H]1CCO[C@@H]2CCN(C3CCOCC3)C[C@@H]21`, for which the Percent Effect is -12.6%.

For `Fc1cccc(CN2C[C@@H]3COC[C@]3(COCc3ccncc3)C2)c1`, the Percent Effect came out at 0.554%.

With `CC1=N[C@@]2(CC[C@@H]3CN(S(=O)(=O)C4CC4)C[C@@H]32)C(=O)N1CC(C)C`, the Percent Effect was -51.1%.

Turning to `Cc1ccnc(OC[C@]23COC[C@H]2CN(C(=O)c2ccnn2C)C3)n1`, the Percent Effect was -7.96%.

On to `COc1cccc(-c2noc(-c3ccc(NCC(C)C)nc3)n2)c1OC`, for which the Percent Effect amounted to 66%.

In the case of `O=C(c1ccc(F)cc1)N1C[C@@H]2CN(c3ncccn3)C[C@@H]2C1`, the Percent Effect was -16.8%.

With `Cc1noc([C@]23COC[C@H]2CN(S(=O)(=O)C2CC2)C3)n1`, the Percent Effect is -31.1%.

Regarding `CN(C)C(=O)CO[C@@H]1CC[C@H]2[C@H]1OCCN2C(=O)C1CCOCC1`, the Percent Effect is -1.73%.

As to `Cc1nnsc1CN1C[C@H]2CC[C@@H]1CN(Cc1ccccn1)C2`, the Percent Effect is 2.49%.

With `CCC1(CC)Cc2ccccc2-c2nc(CN(C)C)nc(O)c21`, the Percent Effect came out at -41.1%.

Turning to `COc1ccc2nc(C[C@@H]3C[C@@H](C(C)C)[C@H](CN)C=C3C)[nH]c2n1`, the Percent Effect is 56.2%.

As for `Cn1ncc2c1C(COCC1CC1)CN(Cc1cccnc1)C2` (stereo unspecified), the Percent Effect is -43.6%.

For `O=C1[C@@H]2CCN(C3CCOCC3)C[C@@H]2OCCN1Cc1cccnc1`, the Percent Effect was -7.59%.

Regarding `CCC(=O)N1CCN(C(=O)c2cn3ccsc3n2)[C@H]2CS(=O)(=O)C[C@H]21`, the Percent Effect is -15.8%.

For `CC(C)c1nc(CN(C)C2CCN(CCS(C)(=O)=O)C2)no1` (stereo unspecified), the Percent Effect was -22.6%.

With `Cc1cc(C)c2cc(CNC(C)C)c3nn(C)c(=O)n3c2c1`, the Percent Effect stood at 52.3%.

`CN1CCc2ccc(NCc3cscn3)cc2C1=O`: the Percent Effect was -2.18%.

`N#Cc1cccnc1N1CCCC(CO)(Cc2cccc(Cl)c2)C1` (stereo unspecified): the Percent Effect turned out to be 96.8%.

In the case of `Cc1ccoc1C(=O)N1C[C@@H]2COC[C@]2(CNS(C)(=O)=O)C1`, the Percent Effect was -15.4%.

`CNC[C@H]1CC[C@H](c2cc(CN(C)C(=O)c3cnccn3)n(C)n2)CC1`: the Percent Effect is -6.04%.

With `CNC(=O)c1cnc(/C=C/c2cc(OC)cc(OC)c2)s1`, the Percent Effect worked out at 54.2%.

On to `COCCNC(=O)c1cn(C(C)(C)C)c2ncccc12`, for which the Percent Effect was determined as -9.36%.

With `Cn1cc(CN2C[C@@H]3OCCN(CC4CCCC4)[C@@H]3C2)cn1`, the Percent Effect is -22.6%.

Regarding `COCc1nc(C(=O)OCC2CCN(c3ccccc3)C2)cs1` (stereo unspecified), the Percent Effect turned out to be 58.1%.

Take `Cc1ccc(-c2ncc(C(=O)NCCNc3ncccn3)s2)c(C)c1`: the Percent Effect turned out to be 70.6%.

Turning to `CCN(Cc1nc2c(cnn2C)c(=O)[nH]1)c1ccc(F)cc1`, the Percent Effect came out at -7.87%.

On to `CN(C)[C@H]1C[C@@H](Cc2cc(-c3ccc(F)cc3)on2)C1(C)C`, for which the Percent Effect was -26.6%.

Regarding `CCNC(=O)CCC(=O)N1CCC(Oc2cc(C)ccc2C)CC1`, the Percent Effect was -5.09%.

Regarding `COCc1nc(C(=O)N2CCCC2c2ccc(OC)cc2)cs1` (stereo unspecified), the Percent Effect came out at 76.5%.

`CCCN1CCN(C(=O)c2cnccn2)[C@H]2CS(=O)(=O)C[C@H]21`: the Percent Effect is -4.16%.

`Cc1nc(N2CCCC2)ncc1C(=O)Nc1ccc(Br)cc1`: the Percent Effect was -0.502%.

Regarding `O=C(NCc1ccccn1)[C@H]1COC[C@H]2CN(C3CCCC3)C[C@H]21`, the Percent Effect is -25.1%.

`Cc1c(C(=O)N2CCC2)nnn1-c1ccc2ncccc2c1`: the Percent Effect was -7.58%.

As to `O=C(NCC1CC1)[C@H]1C[C@@H]2CCN(Cc3nccs3)C[C@@H]2O1`, the Percent Effect is -42.1%.

In the case of `Cc1cn2c(=O)c(-c3ccnc(N4CCC[C@@H]4CO)n3)cnc2s1`, the Percent Effect worked out at 72.5%.

As to `COc1ccccc1N1CCC(CNCc2cccc(C#N)c2)C1` (stereo unspecified), the Percent Effect is 14.1%.

`CCCN1CCN(C(=O)c2ccc3ccccc3n2)[C@H]2CS(=O)(=O)C[C@H]21`: the Percent Effect was 11.6%.

Consider `CN(C)S(=O)(=O)N1C[C@@H]2CC[C@H](C1)N(C/C=C/c1ccc(F)cc1)C2`, for which the Percent Effect was -0.937%.

Regarding `CNC(=O)c1cc2c(nc1NCC(C)C)CCN(C)CC2`, the Percent Effect is 49.9%.

Take `N#Cc1cccc(N2CCCC(CO)(CCOc3ccccc3)C2)n1` (stereo unspecified): the Percent Effect was found to be 132%.

With `O=C(Nc1nc2c(s1)CN(S(=O)(=O)C1CC1)CC2)c1cccc(Cl)c1`, the Percent Effect came to 75.5%.

On to `COc1ccc2c(c1)c(-c1nc(N(C)C)ncc1CN)cn2C`, for which the Percent Effect worked out at -8.95%.

For the molecule `OCCCNc1nc(O)c2c(n1)-c1ccccc1CC21CCCCC1`, the Percent Effect is 13.8%.

Values taken from ChEMBL document CHEMBL3988442, “University of Dundee, Small-Polar-MMV Screening Library” (2021).
